Test results from the supplement of paper PMC7411054.

How the values were obtained:
Assay in all cases: phenotypically active (imaging signature differs from DMSO and reproducible) at any of 0.3-9 uM (binary (1 = active, 0 = inactive)); higher = active
Settings in all cases: treatment time: 24 h
A549-ACTB-RAB5A = test system: A549-ACTB-RAB5A
How it was run: (§1)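 Cells from fifteen gene-edited reporter lines (A549, HepG2 and WPMY1) were treated for 24 h at 0.3, 1, 3 or 9 µM and imaged live, four wells per condition. Features were normalised per well to solvent control wells. A condition deviated if ≥3 of 4 wells passed the 95th percentile of control Euclidean distances and was reproducible if its median replicate Pearson correlation beat the 95th percentile of non-replicates; phenotypic activity needed both.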

A549-CANX-COX4 = test system: A549-CANX-COX4
How it was run: as §1

A549-GM130-SQSTM1 = test system: A549-GM130-SQSTM1
How it was run: as §1

A549-TP53BP1-CLTA = test system: A549-TP53BP1-CLTA
How it was run: as §1

A549-TUBA1B-RELA = test system: A549-TUBA1B-RELA
How it was run: as §1

HepG2-ACTB-RAB5A = test system: HepG2-ACTB-RAB5A
How it was run: as §1

HepG2-CANX-COX4 = test system: HepG2-CANX-COX4
How it was run: as §1

HepG2-GM130-SQSTM1 = test system: HepG2-GM130-SQSTM1
How it was run: as §1

HepG2-TP53BP1-CLTA = test system: HepG2-TP53BP1-CLTA
How it was run: as §1

HepG2-TUBA1B-RELA = test system: HepG2-TUBA1B-RELA
How it was run: as §1

WPMY1-ACTB-RAB5A = test system: WPMY1-ACTB-RAB5A
How it was run: as §1

WPMY1-CANX-COX4 = test system: WPMY1-CANX-COX4
How it was run: as §1

WPMY1-GM130-SQSTM1 = test system: WPMY1-GM130-SQSTM1
How it was run: as §1

WPMY1-TP53BP1-CLTA = test system: WPMY1-TP53BP1-CLTA
How it was run: as §1

WPMY1-TUBA1B-RELA = test system: WPMY1-TUBA1B-RELA
How it was run: as §1

Measured: phenotypically active

COC(=O)c1sccc1S(=O)(=O)Nc1ccc(Nc2ccccc2)cc1OC
inactive: A549-ACTB-RAB5A 0 | A549-CANX-COX4 0 | A549-GM130-SQSTM1 0 | A549-TP53BP1-CLTA 0 | A549-TUBA1B-RELA 0 | HepG2-ACTB-RAB5A 0 | HepG2-CANX-COX4 0 | HepG2-GM130-SQSTM1 0 | HepG2-TP53BP1-CLTA 0 | HepG2-TUBA1B-RELA 0 | WPMY1-ACTB-RAB5A 0 | WPMY1-CANX-COX4 0 | WPMY1-GM130-SQSTM1 0 | WPMY1-TP53BP1-CLTA 0 | WPMY1-TUBA1B-RELA 0

NC[C@H](O)c1ccc(O)c(O)c1 [norepinephrine]
inactive: A549-ACTB-RAB5A 0 | A549-CANX-COX4 0 | A549-GM130-SQSTM1 0 | A549-TP53BP1-CLTA 0 | A549-TUBA1B-RELA 0 | HepG2-ACTB-RAB5A 0 | HepG2-CANX-COX4 0 | HepG2-GM130-SQSTM1 0 | HepG2-TP53BP1-CLTA 0 | HepG2-TUBA1B-RELA 0 | WPMY1-ACTB-RAB5A 0 | WPMY1-CANX-COX4 0 | WPMY1-GM130-SQSTM1 0 | WPMY1-TP53BP1-CLTA 0 | WPMY1-TUBA1B-RELA 0

C(=C/c1ccccc1)/CN1CCN(C(c2ccccc2)c2ccccc2)CC1 [cinnarazine]
inactive: A549-ACTB-RAB5A 0 | A549-CANX-COX4 0 | A549-GM130-SQSTM1 0 | A549-TP53BP1-CLTA 0 | A549-TUBA1B-RELA 0 | HepG2-ACTB-RAB5A 0 | HepG2-CANX-COX4 0 | HepG2-GM130-SQSTM1 0 | HepG2-TP53BP1-CLTA 0 | HepG2-TUBA1B-RELA 0 | WPMY1-ACTB-RAB5A 0 | WPMY1-CANX-COX4 0 | WPMY1-GM130-SQSTM1 0 | WPMY1-TP53BP1-CLTA 0 | WPMY1-TUBA1B-RELA 0

CCC(CC)(NC(=O)C(C)C)C(=O)N[C@@H](CCCNC(=N)N)C(=O)NC1(C(=O)NC(c2ccc(F)cc2)c2ccc(F)cc2)CCCC1
inactive: A549-ACTB-RAB5A 0 | A549-CANX-COX4 0 | A549-GM130-SQSTM1 0 | A549-TP53BP1-CLTA 0 | A549-TUBA1B-RELA 0 | HepG2-ACTB-RAB5A 0 | HepG2-CANX-COX4 0 | HepG2-GM130-SQSTM1 0 | HepG2-TP53BP1-CLTA 0 | HepG2-TUBA1B-RELA 0 | WPMY1-ACTB-RAB5A 0 | WPMY1-CANX-COX4 0 | WPMY1-GM130-SQSTM1 0 | WPMY1-TP53BP1-CLTA 0 | WPMY1-TUBA1B-RELA 0

COC(=O)C1CC23C=CCN4CCC5(c6ccccc6NC15[C@H]2C)C43 (stereo not given in full) [Vindolinine dichlorhydrate]
inactive: A549-ACTB-RAB5A 0 | A549-CANX-COX4 0 | A549-GM130-SQSTM1 0 | A549-TP53BP1-CLTA 0 | A549-TUBA1B-RELA 0 | HepG2-ACTB-RAB5A 0 | HepG2-CANX-COX4 0 | HepG2-GM130-SQSTM1 0 | HepG2-TP53BP1-CLTA 0 | HepG2-TUBA1B-RELA 0 | WPMY1-ACTB-RAB5A 0 | WPMY1-CANX-COX4 0 | WPMY1-GM130-SQSTM1 0 | WPMY1-TP53BP1-CLTA 0 | WPMY1-TUBA1B-RELA 0

COc1ccc(C2(CNC(=O)c3ccc(NC(=O)c4ccco4)cc3)CCOCC2)cc1
inactive: A549-ACTB-RAB5A 0 | A549-CANX-COX4 0 | A549-GM130-SQSTM1 0 | A549-TP53BP1-CLTA 0 | A549-TUBA1B-RELA 0 | HepG2-ACTB-RAB5A 0 | HepG2-CANX-COX4 0 | HepG2-GM130-SQSTM1 0 | HepG2-TP53BP1-CLTA 0 | HepG2-TUBA1B-RELA 0 | WPMY1-ACTB-RAB5A 0 | WPMY1-CANX-COX4 0 | WPMY1-GM130-SQSTM1 0 | WPMY1-TP53BP1-CLTA 0 | WPMY1-TUBA1B-RELA 0

NCC[C@H](O)C(=O)N[C@H]1C[C@@H](N)[C@H](O[C@H]2O[C@H](CN)[C@@H](O)[C@H](O)[C@H]2O)[C@@H](O)[C@@H]1O[C@H]1O[C@H](CO)[C@@H](O)[C@H](N)[C@H]1O [Amikacin hydrate]
inactive: A549-ACTB-RAB5A 0 | A549-CANX-COX4 0 | A549-GM130-SQSTM1 0 | A549-TP53BP1-CLTA 0 | A549-TUBA1B-RELA 0 | HepG2-ACTB-RAB5A 0 | HepG2-CANX-COX4 0 | HepG2-GM130-SQSTM1 0 | HepG2-TP53BP1-CLTA 0 | HepG2-TUBA1B-RELA 0 | WPMY1-ACTB-RAB5A 0 | WPMY1-CANX-COX4 0 | WPMY1-GM130-SQSTM1 0 | WPMY1-TP53BP1-CLTA 0 | WPMY1-TUBA1B-RELA 0

COc1cc(C#N)ccc1S(=O)(=O)Nc1ccc2c(c1)cc(C)c(=O)n2C
inactive: A549-ACTB-RAB5A 0 | A549-CANX-COX4 0 | A549-GM130-SQSTM1 0 | A549-TP53BP1-CLTA 0 | A549-TUBA1B-RELA 0 | HepG2-ACTB-RAB5A 0 | HepG2-CANX-COX4 0 | HepG2-GM130-SQSTM1 0 | HepG2-TP53BP1-CLTA 0 | HepG2-TUBA1B-RELA 0 | WPMY1-ACTB-RAB5A 0 | WPMY1-CANX-COX4 0 | WPMY1-GM130-SQSTM1 0 | WPMY1-TP53BP1-CLTA 0 | WPMY1-TUBA1B-RELA 0

C[N+]1(C)[C@@H]2C[C@@H](OC(=O)C(O)(c3cccs3)c3cccs3)C[C@H]1[C@@H]1O[C@@H]12 [Tiotropium bromide]
inactive: A549-ACTB-RAB5A 0 | A549-CANX-COX4 0 | A549-GM130-SQSTM1 0 | A549-TP53BP1-CLTA 0 | A549-TUBA1B-RELA 0 | HepG2-ACTB-RAB5A 0 | HepG2-CANX-COX4 0 | HepG2-GM130-SQSTM1 0 | HepG2-TP53BP1-CLTA 0 | HepG2-TUBA1B-RELA 0 | WPMY1-ACTB-RAB5A 0 | WPMY1-CANX-COX4 0 | WPMY1-GM130-SQSTM1 0 | WPMY1-TP53BP1-CLTA 0 | WPMY1-TUBA1B-RELA 0

CC1=NN(c2ccc(C(=O)O)cc2)C(=O)/C1=C\c1ccc(-c2cc(C)c(C)cc2[N+](=O)[O-])o1
inactive: A549-ACTB-RAB5A 0 | A549-CANX-COX4 0 | A549-GM130-SQSTM1 0 | A549-TP53BP1-CLTA 0 | A549-TUBA1B-RELA 0 | HepG2-ACTB-RAB5A 0 | HepG2-CANX-COX4 0 | HepG2-GM130-SQSTM1 0 | HepG2-TP53BP1-CLTA 0 | HepG2-TUBA1B-RELA 0 | WPMY1-ACTB-RAB5A 0 | WPMY1-CANX-COX4 0 | WPMY1-GM130-SQSTM1 0 | WPMY1-TP53BP1-CLTA 0 | WPMY1-TUBA1B-RELA 0

Cc1[nH]c2ccccc2c1CCNC(=O)c1ccccc1F
inactive: A549-ACTB-RAB5A 0 | A549-CANX-COX4 0 | A549-GM130-SQSTM1 0 | A549-TP53BP1-CLTA 0 | A549-TUBA1B-RELA 0 | HepG2-ACTB-RAB5A 0 | HepG2-CANX-COX4 0 | HepG2-GM130-SQSTM1 0 | HepG2-TP53BP1-CLTA 0 | HepG2-TUBA1B-RELA 0 | WPMY1-ACTB-RAB5A 0 | WPMY1-CANX-COX4 0 | WPMY1-GM130-SQSTM1 0 | WPMY1-TP53BP1-CLTA 0 | WPMY1-TUBA1B-RELA 0

CO[C@H]1C=CO[C@@]2(C)Oc3c(C)c(O)c4c(O)c(c5c(nc6cc(C)ccn65)c4c3C2=O)NC(=O)C(C)=CC=C[C@H](C)[C@H](O)[C@@H](C)[C@@H](O)[C@@H](C)[C@H](OC(C)=O)[C@@H]1C [Rifaximin]
inactive: A549-ACTB-RAB5A 0 | A549-CANX-COX4 0 | A549-GM130-SQSTM1 0 | A549-TP53BP1-CLTA 0 | A549-TUBA1B-RELA 0 | HepG2-ACTB-RAB5A 0 | HepG2-CANX-COX4 0 | HepG2-GM130-SQSTM1 0 | HepG2-TP53BP1-CLTA 0 | HepG2-TUBA1B-RELA 0 | WPMY1-ACTB-RAB5A 0 | WPMY1-CANX-COX4 0 | WPMY1-GM130-SQSTM1 0 | WPMY1-TP53BP1-CLTA 0 | WPMY1-TUBA1B-RELA 0
